# Assay results: PubChem BioAssay (EPA / NIEHS)
# Active and inactive are the calls of the source. The calls were made as follows: active = hit-call score of the fitted dose curve at least 0.9, where 1 is the maximum; inactive = score below 0.9.
# Assay: APR_HepG2_CellLoss_72hr: Apredica 72-hour HepG2 Assay for Cell Loss (AID 2282915)
# Details: high-content imaging
# Experimental: APR_HepG2_72hr is a cell-based, multiplexed-readout assay that uses HepG2, a human liver cell line, with measurements taken at 72 hours after chemical dosing in a 384-well plate.APR_HepG2_CellLoss_72hr is one of 10 assay component(s) measured or calculated from the APR_HepG2_72hr assay. It is designed to make measurements of cell number, a form of viability reporter, as detected with fluorescence intensity signals by HCS Fluorescent Imaging technology.Data from the assay component APR_HepG2_CellLoss_72hr was analyzed into 1 assay endpoint. This assay endpoint, APR_HepG2_CellLoss_72hr, was analyzed with bidirectional fitting relative to DMSO as the negative control and baseline of activity. Using a type of viability reporter, measures of all nuclear dna for gain or loss-of-signal activity can be used to understand the viability at the cellular-level. Furthermore, this assay endpoint can be referred to as a secondary readout, because this assay has produced multiple assay endpoints where this one serves a viability function. To generalize the intended target to other relatable targets, this assay endpoint is annotated to the cell cycle intended target family, where the subfamily is proliferation.
# Cells were treated with dimethyl sulfoxide (DMSO) as a solvent control at a final concentration of 0.5% v/v or with compounds in DMSO with a resulting final DMSO concentration of 0.5% v/v. Compound treatment was done at concentrations of 0.39, 0.78, 1.56, 3.12, 6.24, 12.5, 25, 50, 100, and 200 uM in duplicate on each plate. Cells were treated with compounds for 1, 24, or 72 hr. Carbonyl […] m-chloro-phenylhydrazone (CCCP) and taxol were used as positive controls for mitochondrial function and cytoskeletal stability, respectively; DMSO served as the negative control for this experiment. Cells were fixed by the direct addition of 50 uL formaldehyde in Hank's Balanced Salt Solution (HBSS) to a final concentration of 3.7%. After incubation in the fixation medium for 30 min at room temperature (293-298 K), cells were rinsed twice with HBSS and treated with cell permeabilization buffer (16 uL of 0.5% Triton X-100) for 10 min at room temperature (293-298 K) before labeling. For mitochondrial membrane potential and mitochondrial measurements, pre-fixed cells were incubated with 50 uL of MitoTracker Red CMXRos (Invitrogen) at a concentration of 250 nM for 30 min before fixation. In the remaining cases, post-fixed cells were labeled by incubation with a multiplexed mixture of primary antibodies in HBSS for 60 min at room temperature (293-298 K) to detect immunoreactivity of c-Jun (1:500), phospho-histone H3 (1:100), phospho-histone H2A.x (1:200), p53 (1:400), alpha-tubulin (1:200) and Hoechst 33342 (2 ug/mL). Cells were labeled for multiplexed imaging on two separate plates: a) Hoechst 33342, MitoTracker Red, phospho-histone H3, and alpha-tubulin, and b) Hoechst 33342, phospho-histone H2A.x, and c-Jun. A final rinse with HBSS (50 uL) was performed before analysis. The primary and secondary antibodies for the proteins were phospho-histone H3 (rabbit anti-phospho-histone H3 and FITC-donkey anti-rabbit IgG), phospho-histone H2A.x (mouse anti-phospho-histone H2A.x and FITC-donkey anti-mouse IgG), c-Jun (rabbit anti-phospho-c-Jun and Cy3-donkey anti-rabbit IgG), p53 (sheep anti-p53 and Cy5-donkey anti-sheep IgG), alpha-tubulin (mouse anti-alpha-tubulin and Cy5-donkey anti-mouse IgG). These antibodies are available as the CellCiphr HepG2 assay kit (Millipore).Digital images of each well were captured using a Cellomics ArrayScan VTI (Thermo Scientific Cellomics) (0.8 NA objective, 0.63x optical coupler, and XF-93 filter set) at 20x magnification. The images were acquired using the autofocus feature of the ArrayScan instrument, which entails the following steps. First, the camera focuses on channel 1 (Hoechst 33342), where nuclei are identified. Second, a Z offset of 1 um is used for capturing mitochondria (MitoTracker Red). […]
SMILES,outcome,AC50
CC[C@H](C)[C@@H](C(=O)O)n1sc2ccccc2c1=O,inactive,–
OCCC(F)(F)C(F)(F)C(F)(F)C(F)(F)C(F)(F)C(F)(F)F,inactive,–
c1ccc2cc3c(ccc4ccccc43)cc2c1,–,9.42 µM (active)
CCCCCCCCOC(=O)CCCCCCCCC(=O)OCCCCCCCC,inactive,–
Cc1cc(CCN2CCN(c3nsc4ccccc34)CC2)cc2c1NC(=O)CC2(C)C,–,30.9 µM (active)
OCCC(F)(F)C(F)(F)C(F)(F)C(F)(F)C(F)(F)C(F)(F)C(F)(F)C(F)(F)F,–,34.8 µM (active)
CCCCCCCCCCCCCCCS(=O)(=O)Oc1ccccc1,inactive,–
O=c1c(-c2ccc(O)cc2)coc2cc(O)ccc12,inactive,–
CCCCOCCO,inactive,–
Nc1cccc2c(N)cccc12,–,83.1 µM (active)
COC(=O)CCCCC(=O)OC,inactive,–
CCCCCCCCCCCCc1ccccc1S(=O)(=O)O,–,149 µM (active)
CC(C)CCCCCCOC(=O)CCCCC(=O)OCCCCCCC(C)C,inactive,–
CN1CCC[C@H]1c1cccnc1,inactive,–
CC(C)(C)c1cccc(C(C)(C)C)c1O,–,113 µM (active)
CC1=C(/C=C/C(C)=C/C=C/C(C)=C/C(=O)O)C(C)(C)CCC1,–,62 µM (active)
CCc1nn(C2CCCCC2)c2cc(C3(C#N)CCC(C(=O)O)CC3)ccc12 (stereo not given),–,33.3 µM (active)
COCC(C)OCC(C)O (stereo not given),inactive,–
CCCCC(CC)COC(=O)CCCCC(=O)OCc1ccccc1 (stereo not given),inactive,–
C[C@@H]1C[C@H]2[C@@H]3CCC4=CC(=O)C=C[C@]4(C)[C@@]3(F)[C@@H](O)C[C@]2(C)[C@@]1(O)C(=O)COP(=O)(O)O,–,6.32 µM (active)

SMILES,outcome,AC50
CC(C)(C)c1ccc(O)c(C(C)(C)C)c1,–,66 µM (active)
CC(C)(C)CC(C)(C)c1ccc(O)c(-n2nc3ccccc3n2)c1,–,65.5 µM (active)
CC(=O)NC1(c2cccc(F)c2)CCN(CC[C@@]2(c3ccc(Cl)c(Cl)c3)CN(c3ccccc3)C(=O)CO2)CC1,–,21.3 µM (active)
CCCCCCCCC(=O)O,inactive,–
CC(=O)CC(C)(C)O,–,11 µM (active)
CCCOc1sc(C(=O)N2CCC(c3cc(CN)ccc3F)CC2)c(C)c1Br,–,7.86 µM (active)
Cc1cc(C)c(O)c(C)c1,inactive,–
O=[N+]([O-])c1ccc(O)cc1,inactive,–
COCC(C)O (stereo not given),inactive,–
O=C(O)Cc1cc(I)c(Oc2cc(I)c(O)c(I)c2)c(I)c1,inactive,–
COc1ccc([N+](=O)[O-])cc1N,inactive,–
CCC(C)(C)C1CCC(O)CC1 (stereo not given),–,122 µM (active)
O=C(/C=C/c1ccc(O)cc1)CC(=O)/C=C/c1ccc(O)cc1,inactive,–
O=C(O)c1ccccc1C(c1ccc(O)cc1)c1ccc(O)cc1,–,80.2 µM (active)
Oc1cc2ccccc2c2ccccc12,–,4.01 µM (active)
OC1CCC(C2CCCCC2)CC1 (stereo not given),inactive,–
ClC1=C(Cl)C(Cl)(Cl)C(Cl)=C1Cl,inactive,–
CCCCC[C@H](O)CC(=O)CCc1ccc(O)c(OC)c1,inactive,–
c1ccc2c(c1)ccc1ccccc12,inactive,–
CCCOC(=O)c1ccc(O)cc1,inactive,–
